Measured values reported in the supplement of paper PMC11001985.

The targets below were run with C#CCNC(=O)CCSSCCC(=O)NCCc1ccc(C=O)c(C=O)c1 (assay: lysine labeling ratio R10:1 (500 µM / 50 µM probe), SILAC-ABPP in living cells; higher = lower intrinsic lysine reactivity toward the probe, active = 2 or less). Settings: HeLa; probe concentrations 500 vs 50 µM.
In short: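 The two probe levels, 50 µM and 500 µM, of an alkyne-tagged, disulfide-linked lysine probe were applied to living light and heavy SILAC HeLa cells in PBS at room temperature, and the labels were run in both forward and reverse orientation. Mixed lysates underwent biotin-azide click chemistry, trypsin digestion, neutravidin capture, DTT release and alkylation before LC-MS/MS on a TIMS-TOF Pro. R is the filtered median high-probe/low-probe MS1 peptide ratio for each lysine, summarised as the median over forward and reverse replicates. Nothing above 20 is reported; such values are set to 20.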

UniProt O00560, sequence (O00560 whole entry): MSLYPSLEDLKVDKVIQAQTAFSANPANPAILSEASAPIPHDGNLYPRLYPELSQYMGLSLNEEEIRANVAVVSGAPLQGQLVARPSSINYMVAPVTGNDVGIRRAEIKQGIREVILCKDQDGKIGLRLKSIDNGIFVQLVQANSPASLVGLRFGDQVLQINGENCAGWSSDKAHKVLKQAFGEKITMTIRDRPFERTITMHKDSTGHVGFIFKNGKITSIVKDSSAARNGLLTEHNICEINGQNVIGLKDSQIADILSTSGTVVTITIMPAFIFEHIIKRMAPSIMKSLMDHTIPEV
UniProt P26038, sequence (P26038 whole entry): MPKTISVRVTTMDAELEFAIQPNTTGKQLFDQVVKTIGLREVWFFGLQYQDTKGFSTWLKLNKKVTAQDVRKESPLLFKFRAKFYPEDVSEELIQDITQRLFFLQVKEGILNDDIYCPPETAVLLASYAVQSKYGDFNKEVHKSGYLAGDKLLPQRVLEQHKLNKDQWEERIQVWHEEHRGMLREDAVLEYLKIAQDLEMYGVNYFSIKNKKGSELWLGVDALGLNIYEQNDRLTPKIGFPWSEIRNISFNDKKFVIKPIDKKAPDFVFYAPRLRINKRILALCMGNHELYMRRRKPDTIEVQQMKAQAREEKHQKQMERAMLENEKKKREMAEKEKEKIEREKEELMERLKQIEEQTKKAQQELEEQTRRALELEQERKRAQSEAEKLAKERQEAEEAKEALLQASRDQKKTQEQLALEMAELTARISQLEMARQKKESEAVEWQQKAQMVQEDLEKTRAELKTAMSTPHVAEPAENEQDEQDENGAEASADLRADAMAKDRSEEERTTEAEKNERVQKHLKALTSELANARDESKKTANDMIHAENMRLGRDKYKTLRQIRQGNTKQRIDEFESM
UniProt P38159, sequence (P38159 whole entry): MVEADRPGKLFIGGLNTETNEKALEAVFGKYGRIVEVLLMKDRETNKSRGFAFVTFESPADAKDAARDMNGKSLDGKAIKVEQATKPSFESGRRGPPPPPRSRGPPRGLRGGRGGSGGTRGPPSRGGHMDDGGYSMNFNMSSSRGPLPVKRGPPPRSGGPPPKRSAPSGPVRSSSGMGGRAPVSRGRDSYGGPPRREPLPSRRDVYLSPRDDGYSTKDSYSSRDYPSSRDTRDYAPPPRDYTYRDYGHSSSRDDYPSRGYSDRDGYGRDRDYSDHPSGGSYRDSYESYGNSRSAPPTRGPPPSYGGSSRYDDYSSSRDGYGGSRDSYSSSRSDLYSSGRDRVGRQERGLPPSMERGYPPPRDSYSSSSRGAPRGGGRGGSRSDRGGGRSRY
UniProt P22413, sequence (P22413 whole entry): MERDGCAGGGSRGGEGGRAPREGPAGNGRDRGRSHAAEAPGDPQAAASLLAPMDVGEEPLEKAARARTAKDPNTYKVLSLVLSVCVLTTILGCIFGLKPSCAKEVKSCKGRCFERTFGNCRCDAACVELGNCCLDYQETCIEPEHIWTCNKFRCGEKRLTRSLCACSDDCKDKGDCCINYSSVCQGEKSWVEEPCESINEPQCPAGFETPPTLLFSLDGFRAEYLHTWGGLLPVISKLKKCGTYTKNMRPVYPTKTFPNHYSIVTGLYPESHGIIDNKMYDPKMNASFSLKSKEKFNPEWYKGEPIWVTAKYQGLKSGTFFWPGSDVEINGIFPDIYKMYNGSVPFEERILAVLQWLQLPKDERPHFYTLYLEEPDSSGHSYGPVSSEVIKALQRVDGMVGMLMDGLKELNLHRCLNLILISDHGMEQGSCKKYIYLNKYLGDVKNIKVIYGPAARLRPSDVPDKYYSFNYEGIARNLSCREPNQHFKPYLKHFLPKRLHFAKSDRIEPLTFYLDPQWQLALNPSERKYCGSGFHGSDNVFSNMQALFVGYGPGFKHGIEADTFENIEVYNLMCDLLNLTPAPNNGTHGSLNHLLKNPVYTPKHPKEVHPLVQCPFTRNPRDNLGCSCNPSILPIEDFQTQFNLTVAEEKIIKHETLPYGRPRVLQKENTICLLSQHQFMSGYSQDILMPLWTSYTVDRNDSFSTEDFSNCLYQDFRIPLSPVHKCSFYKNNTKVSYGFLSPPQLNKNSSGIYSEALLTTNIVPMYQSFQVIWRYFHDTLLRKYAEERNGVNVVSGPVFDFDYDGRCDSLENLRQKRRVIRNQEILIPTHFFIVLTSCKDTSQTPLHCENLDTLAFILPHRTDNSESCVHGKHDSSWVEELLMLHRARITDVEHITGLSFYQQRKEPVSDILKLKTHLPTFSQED
UniProt P07910, sequence (P07910 whole entry): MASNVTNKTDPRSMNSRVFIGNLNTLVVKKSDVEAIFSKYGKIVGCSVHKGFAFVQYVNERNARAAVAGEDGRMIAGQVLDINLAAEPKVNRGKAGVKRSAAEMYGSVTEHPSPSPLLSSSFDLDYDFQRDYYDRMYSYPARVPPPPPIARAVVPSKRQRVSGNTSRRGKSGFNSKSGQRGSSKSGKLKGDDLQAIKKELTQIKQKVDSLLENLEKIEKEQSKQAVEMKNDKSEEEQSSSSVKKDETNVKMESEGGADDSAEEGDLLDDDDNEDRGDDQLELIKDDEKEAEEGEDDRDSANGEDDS
UniProt O95573, sequence (O95573 whole entry): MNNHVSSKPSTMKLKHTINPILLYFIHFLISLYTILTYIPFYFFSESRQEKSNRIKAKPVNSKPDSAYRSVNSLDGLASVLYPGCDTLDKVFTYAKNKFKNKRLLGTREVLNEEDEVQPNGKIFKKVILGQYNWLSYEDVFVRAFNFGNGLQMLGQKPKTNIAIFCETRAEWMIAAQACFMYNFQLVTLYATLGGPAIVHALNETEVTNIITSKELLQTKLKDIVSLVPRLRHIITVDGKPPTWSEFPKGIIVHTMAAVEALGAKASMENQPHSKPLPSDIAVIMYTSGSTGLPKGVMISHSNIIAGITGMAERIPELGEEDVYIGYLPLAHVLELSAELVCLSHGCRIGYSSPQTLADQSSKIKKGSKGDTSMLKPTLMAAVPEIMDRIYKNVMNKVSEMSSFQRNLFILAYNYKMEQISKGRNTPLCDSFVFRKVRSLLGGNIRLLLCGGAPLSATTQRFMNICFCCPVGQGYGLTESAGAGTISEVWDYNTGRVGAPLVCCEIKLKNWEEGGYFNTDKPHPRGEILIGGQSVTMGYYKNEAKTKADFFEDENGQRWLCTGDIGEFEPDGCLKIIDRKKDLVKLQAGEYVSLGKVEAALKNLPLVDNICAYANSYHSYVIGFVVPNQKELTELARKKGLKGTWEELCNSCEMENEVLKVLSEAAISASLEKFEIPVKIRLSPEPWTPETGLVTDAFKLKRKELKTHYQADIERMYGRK
UniProt Q8N138, sequence (Q8N138 whole entry): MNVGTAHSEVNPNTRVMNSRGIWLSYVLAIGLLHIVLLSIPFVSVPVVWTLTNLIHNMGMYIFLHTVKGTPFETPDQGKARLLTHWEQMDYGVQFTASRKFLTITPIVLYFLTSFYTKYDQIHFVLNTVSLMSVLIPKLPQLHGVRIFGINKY
UniProt O75955, sequence (O75955 whole entry): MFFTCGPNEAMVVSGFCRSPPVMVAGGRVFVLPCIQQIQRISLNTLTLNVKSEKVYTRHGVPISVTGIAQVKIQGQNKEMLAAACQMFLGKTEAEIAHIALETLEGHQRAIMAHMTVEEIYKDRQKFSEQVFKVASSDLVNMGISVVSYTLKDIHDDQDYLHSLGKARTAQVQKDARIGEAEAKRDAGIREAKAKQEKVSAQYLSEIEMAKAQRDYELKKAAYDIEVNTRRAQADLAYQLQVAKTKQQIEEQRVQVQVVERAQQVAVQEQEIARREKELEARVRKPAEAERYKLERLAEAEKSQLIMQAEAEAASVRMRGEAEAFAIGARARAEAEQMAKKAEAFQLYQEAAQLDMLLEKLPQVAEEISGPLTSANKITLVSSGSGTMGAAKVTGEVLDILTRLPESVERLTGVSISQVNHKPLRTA
UniProt O43865, sequence (O43865 whole entry): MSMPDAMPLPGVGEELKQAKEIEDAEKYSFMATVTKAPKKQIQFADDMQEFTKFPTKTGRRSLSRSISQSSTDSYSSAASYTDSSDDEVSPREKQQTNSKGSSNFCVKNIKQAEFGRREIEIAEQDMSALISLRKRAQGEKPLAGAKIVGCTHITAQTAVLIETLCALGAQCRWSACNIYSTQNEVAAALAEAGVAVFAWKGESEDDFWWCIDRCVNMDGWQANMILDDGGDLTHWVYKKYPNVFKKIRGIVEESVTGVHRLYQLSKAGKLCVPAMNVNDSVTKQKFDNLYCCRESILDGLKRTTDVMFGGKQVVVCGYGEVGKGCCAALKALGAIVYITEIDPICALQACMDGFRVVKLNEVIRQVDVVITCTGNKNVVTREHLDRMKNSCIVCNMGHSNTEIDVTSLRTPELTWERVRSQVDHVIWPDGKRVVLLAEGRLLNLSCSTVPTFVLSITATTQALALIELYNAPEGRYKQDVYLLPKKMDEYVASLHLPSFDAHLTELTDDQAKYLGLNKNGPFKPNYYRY
UniProt O15372, sequence (O15372 whole entry): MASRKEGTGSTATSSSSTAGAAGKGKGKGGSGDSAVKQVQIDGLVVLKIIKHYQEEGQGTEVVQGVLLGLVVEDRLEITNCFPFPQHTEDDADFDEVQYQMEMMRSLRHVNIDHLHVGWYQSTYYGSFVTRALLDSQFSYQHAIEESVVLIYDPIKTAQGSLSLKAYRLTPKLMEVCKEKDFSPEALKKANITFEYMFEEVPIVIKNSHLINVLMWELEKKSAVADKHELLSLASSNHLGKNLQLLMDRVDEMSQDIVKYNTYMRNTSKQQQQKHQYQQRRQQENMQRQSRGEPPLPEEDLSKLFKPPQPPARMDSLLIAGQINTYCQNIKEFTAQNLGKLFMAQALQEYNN
UniProt P51153, sequence (P51153 whole entry): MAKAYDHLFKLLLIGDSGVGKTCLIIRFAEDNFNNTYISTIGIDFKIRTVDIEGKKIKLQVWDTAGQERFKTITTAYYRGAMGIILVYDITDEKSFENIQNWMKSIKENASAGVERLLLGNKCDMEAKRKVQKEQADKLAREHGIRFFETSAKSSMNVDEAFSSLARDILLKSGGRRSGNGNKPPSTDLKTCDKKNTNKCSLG

Lysine labeling ratio R10:1, inactive:
RBMX (lysine site: K163) (UniProt P38159) 3.88, LRP1 (lysine site: K4230) (UniProt Q07954) 10.8, UniProt P62249 (lysine site: K4) 5.53, ORMDL3 (lysine site: K79) (UniProt Q8N138) 5.16, RAB13 (lysine site: K172) (UniProt P51153) 4.07, HNRNPC (lysine site: K98) (UniProt P07910) 3.25, P4HB (lysine site: K114) (UniProt P07237) 6.39, FBLN1 (lysine site: K649) (UniProt P23142) 2.26, ACSL3 (lysine site: K397) (UniProt O95573) 3.08, MSN (lysine site: K514) (UniProt P26038) 3.78, PROCR (lysine site: K192) (UniProt Q9UNN8) 2.15, SPTAN1 (lysine site: K2205) (UniProt Q13813) 6.67, UniProt P55072 (lysine site: K658) 6.64, S100A4 (lysine site: K48) (UniProt P26447) 5.05, SDCBP (lysine site: K109) (UniProt O00560) 5.45, MYO1C (lysine site: K667) (UniProt O00159) 2.86, UniProt Q9H336 (lysine site: K304) 2.33, FLOT1 (lysine site: K220) (UniProt O75955) 2.84

Lysine labeling ratio R10:1, active:
EIF3H (lysine site: K274) (UniProt O15372) 1.92, UniProt O43865 (lysine site: K302) 1.25, UniProt P60866 (lysine site: K34) 0.547, A2M (lysine site: K115) (UniProt P01023) 0.757, UniProt P22413 (lysine site: K448) 0.527
